The full data set covers some 8,800 targets. This sample favours those with a hit. About 0.5% of all pairs of compound and target were hits.
Key:
Test in all cases: log2 fold change, soluble protein after heating vs DMSO (PISA); higher = thermal stabilisation; K562 lysate, 10 uM; active = over 0.2 and 3.5 SD of the protein, either way, in both replicates (recomputed)
[1] = compound: C=CC(=O)N1CCC[C@@H](n2nc(-c3ccc(Oc4ccccc4)cc3)c3c(N)ncnc32)C1 [ibrutinib]
Outline: (§1)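 A 30 min treatment with 10 μM compound was applied to crude K562 extract at 1 mg/mL protein in PBS pH 7.4 with 1 mM MgCl2. Heating for 3 min spanned 48°C-58°C, after which aliquots were pooled, adjusted to 0.5% NP-40 at 4°C and spun at 21,000xg for 90 min. TMTpro 16plex LC-MS/MS of the supernatant, with channel sums equalised, gave values recorded as log-two fold change in thermal stability against solvent controls, from duplicates.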

[2] = compound: CC(=O)c1cnc2ccc(-c3cc(Cl)c(O)c(Cl)c3)nc2c1N[C@H]1CC[C@H](CN(C)C)CC1
Outline: as §1

[3] = compound: CC(C)(C)Cn1c(N)nc2ccc(-c3[nH]c(C(C)(C)C)nc3-c3ccc(F)cc3)nc21 [ralimetinib]
Outline: as §1

[4] = compound: CC(C)(O)CC(=O)NCCn1ccc2ncnc(Nc3ccc(Oc4cccc(C(F)(F)F)c4)c(Cl)c3)c21
Outline: as §1

[5] = compound: CC(C)C1=C2N=C(C=C(N2N=C1)NCC3=CC=CC=C3)NCCCCCCN
Outline: as §1

[6] = compound: CC1=C(C(CC(=O)N1)C2=CC=C(C=C2)C(F)(F)F)C(=O)NC3=C(C=C4C(=C3)C=NN4)F
Outline: as §1

[7] = compound: CC1=C(C2=C(C=C1)C(=O)C3=CC=CC=C3N2CCCN)C
Outline: as §1

[8] = compound: CC1=C(C=C(C=C1)NC(=O)C2=CC(=CC=C2)C(C)(C)C#N)NC3=CC4=C(C=C3)N=CN(C4=O)C
Outline: as §1

[9] = compound: CC1=C(C=C(C=C1)NC(=O)C2=CC(=CC=C2)N(C)C)NC(=O)C3=CC=C(C=C3)O
Outline: as §1

[10] = compound: CC1=CC=C(C=C1)SC2=C3C=C(SC3=CN=C2)C(=O)N
Outline: as §1

Measured: log2 fold change

MED12 isoform 2 (UniProt Q93074)
inactive: [1] 0.004 | [2] -0.019 | [3] 0.022 | [4] -0.009 | [5] -0.005 | [6] 0.009 | [7] 0.003 | [8] -0.005 | [9] 0.037 | [10] 0.02

LYRM4 (UniProt Q9HD34)
Sequence of UniProt Q9HD34 (Q9HD34 whole entry, looked up): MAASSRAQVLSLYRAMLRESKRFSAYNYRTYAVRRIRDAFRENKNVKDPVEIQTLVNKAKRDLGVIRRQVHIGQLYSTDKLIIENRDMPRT
inactive: [1] 0.015 | [2] 0.034 | [3] -0.036 | [4] -0.042 | [5] 0.017 | [6] 0.017 | [7] -0.027 | [8] 0.109 | [9] -0.034 | [10] -0.009

MACO1 (UniProt Q8N5G2)
inactive: [1] 0 | [2] 0.043 | [3] -0.003 | [4] -0.04 | [5] 0.01 | [6] 0.018 | [7] -0.043 | [8] -0.023 | [9] -0.002 | [10] 0.095

MORC3 (UniProt Q14149)
Sequence of UniProt Q14149 (Q14149 whole entry, looked up): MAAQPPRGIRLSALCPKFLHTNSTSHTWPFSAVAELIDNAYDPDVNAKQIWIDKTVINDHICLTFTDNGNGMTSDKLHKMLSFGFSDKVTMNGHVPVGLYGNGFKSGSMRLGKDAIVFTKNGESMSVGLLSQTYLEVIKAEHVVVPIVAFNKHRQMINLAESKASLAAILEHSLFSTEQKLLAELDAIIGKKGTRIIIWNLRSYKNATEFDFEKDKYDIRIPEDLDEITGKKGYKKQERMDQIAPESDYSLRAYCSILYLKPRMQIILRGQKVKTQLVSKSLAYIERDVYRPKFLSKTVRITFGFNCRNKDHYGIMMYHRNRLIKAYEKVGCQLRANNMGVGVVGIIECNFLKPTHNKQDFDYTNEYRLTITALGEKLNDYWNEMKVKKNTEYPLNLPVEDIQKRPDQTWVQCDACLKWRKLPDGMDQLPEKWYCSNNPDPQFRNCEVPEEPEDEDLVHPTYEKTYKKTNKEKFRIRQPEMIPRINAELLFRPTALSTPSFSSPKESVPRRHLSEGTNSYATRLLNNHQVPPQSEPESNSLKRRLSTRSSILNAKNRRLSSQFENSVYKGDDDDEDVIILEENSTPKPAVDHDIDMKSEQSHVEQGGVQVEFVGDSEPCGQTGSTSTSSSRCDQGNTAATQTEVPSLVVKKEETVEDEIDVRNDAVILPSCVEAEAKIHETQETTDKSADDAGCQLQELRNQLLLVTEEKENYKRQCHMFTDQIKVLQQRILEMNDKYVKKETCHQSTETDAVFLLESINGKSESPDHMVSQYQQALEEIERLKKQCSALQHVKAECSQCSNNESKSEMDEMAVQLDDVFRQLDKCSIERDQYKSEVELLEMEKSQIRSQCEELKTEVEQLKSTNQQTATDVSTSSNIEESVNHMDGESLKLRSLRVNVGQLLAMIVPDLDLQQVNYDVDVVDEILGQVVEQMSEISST
inactive: [1] 0.004 | [2] -0.023 | [3] 0.021 | [4] 0.013 | [5] -0.007 | [6] 0.007 | [7] -0.032 | [8] -0.021 | [9] 0.021 | [10] -0.027

KIF21A isoform 5 (UniProt Q7Z4S6)
inactive: [1] 0.027 | [2] -0.002 | [3] 0.015 | [4] 0 | [5] 0.002 | [6] 0.034 | [7] -0.031 | [8] 0.025 | [9] 0.014 | [10] 0.024

MITD1 (UniProt Q8WV92)
inactive: [1] 0.007 | [2] -0.067 | [3] -0.039 | [4] 0.01 | [5] 0.024 | [6] -0.02 | [7] -0.071 | [8] -0.059 | [9] 0.058 | [10] -0.027

MAP4K5 (UniProt Q9Y4K4)
inactive: [1] 0.029 | [2] 0.108 | [3] 0.039 | [4] 0.002 | [5] 0.098 | [6] -0.003 | [7] 0.009 | [8] 0 | [9] 0.021 | [10] 0.025

MME (UniProt P08473)
Sequence of UniProt P08473 (P08473 whole entry, looked up): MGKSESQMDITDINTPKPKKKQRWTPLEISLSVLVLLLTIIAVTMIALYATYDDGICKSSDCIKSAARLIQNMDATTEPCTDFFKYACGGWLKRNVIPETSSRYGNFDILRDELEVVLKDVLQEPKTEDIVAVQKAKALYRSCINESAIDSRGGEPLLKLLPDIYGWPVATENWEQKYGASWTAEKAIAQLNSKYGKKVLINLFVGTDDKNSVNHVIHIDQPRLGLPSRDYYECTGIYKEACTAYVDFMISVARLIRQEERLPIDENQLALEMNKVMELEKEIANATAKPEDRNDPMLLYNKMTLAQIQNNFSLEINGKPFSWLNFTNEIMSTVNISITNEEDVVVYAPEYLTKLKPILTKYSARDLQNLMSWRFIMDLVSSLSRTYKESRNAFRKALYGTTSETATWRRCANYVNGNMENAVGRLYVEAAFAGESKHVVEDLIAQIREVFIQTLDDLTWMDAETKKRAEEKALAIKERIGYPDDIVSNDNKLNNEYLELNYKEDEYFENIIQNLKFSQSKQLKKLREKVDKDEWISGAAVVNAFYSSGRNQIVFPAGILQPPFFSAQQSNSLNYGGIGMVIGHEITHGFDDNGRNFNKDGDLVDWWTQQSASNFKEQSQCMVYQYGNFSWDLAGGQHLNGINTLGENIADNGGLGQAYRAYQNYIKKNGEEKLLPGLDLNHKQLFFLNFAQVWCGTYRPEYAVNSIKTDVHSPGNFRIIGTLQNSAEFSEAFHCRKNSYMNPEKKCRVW
inactive: [1] 0.286 | [2] -0.093 | [3] -0.117 | [4] -0.156 | [5] -0.012 | [6] -0.024 | [7] -0.23 | [8] 0.007 | [9] -0.025 | [10] -0.043

MED25 isoform 3 (UniProt Q71SY5)
Sequence of UniProt Q71SY5 (Q71SY5 whole entry, looked up): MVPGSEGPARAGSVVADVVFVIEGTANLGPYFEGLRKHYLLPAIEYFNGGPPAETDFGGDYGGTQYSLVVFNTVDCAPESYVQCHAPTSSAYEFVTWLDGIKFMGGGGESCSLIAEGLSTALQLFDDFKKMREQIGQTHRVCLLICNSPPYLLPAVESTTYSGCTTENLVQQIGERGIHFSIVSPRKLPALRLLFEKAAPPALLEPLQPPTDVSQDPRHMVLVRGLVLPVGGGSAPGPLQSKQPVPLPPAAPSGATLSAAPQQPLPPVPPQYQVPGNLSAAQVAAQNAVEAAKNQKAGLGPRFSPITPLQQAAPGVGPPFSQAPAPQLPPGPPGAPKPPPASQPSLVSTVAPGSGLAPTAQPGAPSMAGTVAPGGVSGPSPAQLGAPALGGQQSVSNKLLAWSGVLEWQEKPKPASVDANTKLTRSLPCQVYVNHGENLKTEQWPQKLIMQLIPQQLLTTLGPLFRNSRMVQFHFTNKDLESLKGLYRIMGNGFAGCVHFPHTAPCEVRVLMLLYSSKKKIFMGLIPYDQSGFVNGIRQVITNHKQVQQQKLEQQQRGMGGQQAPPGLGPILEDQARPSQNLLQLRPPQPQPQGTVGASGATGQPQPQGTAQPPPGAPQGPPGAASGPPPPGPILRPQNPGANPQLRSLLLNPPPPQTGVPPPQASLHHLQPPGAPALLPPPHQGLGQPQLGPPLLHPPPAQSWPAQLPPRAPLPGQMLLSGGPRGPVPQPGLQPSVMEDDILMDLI
inactive: [1] -0.034 | [2] 0.001 | [3] -0.071 | [4] 0.045 | [5] -0.023 | [6] 0.038 | [7] -0.039 | [8] 0.035 | [9] 0.057 | [10] 0.025

KIFC1 (UniProt Q9BW19)
inactive: [1] 0.021 | [2] -0.002 | [3] -0.025 | [4] 0.007 | [5] -0.012 | [6] -0.009 | [7] 0.004 | [8] 0.002 | [9] 0.011 | [10] 0.002

KPNA4 (UniProt O00629)
inactive: [1] -0.037 | [2] -0.047 | [3] -0.024 | [4] 0.002 | [5] 0.019 | [6] 0.003 | [7] 0.019 | [8] 0.019 | [9] 0 | [10] -0.018

MORF4L1 isoform 2 (UniProt Q9UBU8)
Sequence of UniProt Q9UBU8 (Q9UBU8 whole entry, looked up): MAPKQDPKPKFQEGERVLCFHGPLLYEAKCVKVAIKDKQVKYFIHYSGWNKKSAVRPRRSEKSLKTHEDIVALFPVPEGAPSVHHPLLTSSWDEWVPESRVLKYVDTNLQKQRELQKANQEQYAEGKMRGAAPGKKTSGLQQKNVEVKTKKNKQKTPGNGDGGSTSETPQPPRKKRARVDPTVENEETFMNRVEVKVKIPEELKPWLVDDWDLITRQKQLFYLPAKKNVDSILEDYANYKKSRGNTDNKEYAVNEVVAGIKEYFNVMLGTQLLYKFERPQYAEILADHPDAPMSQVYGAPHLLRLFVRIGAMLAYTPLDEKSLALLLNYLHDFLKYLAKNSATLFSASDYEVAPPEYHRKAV
inactive: [1] -0.038 | [2] -0.012 | [3] 0.011 | [4] -0.062 | [5] 0.019 | [6] -0.034 | [7] -0.089 | [8] 0.01 | [9] 0.003 | [10] 0.021

LAMP1 (UniProt P11279)
Sequence of UniProt P11279 (P11279 whole entry, looked up): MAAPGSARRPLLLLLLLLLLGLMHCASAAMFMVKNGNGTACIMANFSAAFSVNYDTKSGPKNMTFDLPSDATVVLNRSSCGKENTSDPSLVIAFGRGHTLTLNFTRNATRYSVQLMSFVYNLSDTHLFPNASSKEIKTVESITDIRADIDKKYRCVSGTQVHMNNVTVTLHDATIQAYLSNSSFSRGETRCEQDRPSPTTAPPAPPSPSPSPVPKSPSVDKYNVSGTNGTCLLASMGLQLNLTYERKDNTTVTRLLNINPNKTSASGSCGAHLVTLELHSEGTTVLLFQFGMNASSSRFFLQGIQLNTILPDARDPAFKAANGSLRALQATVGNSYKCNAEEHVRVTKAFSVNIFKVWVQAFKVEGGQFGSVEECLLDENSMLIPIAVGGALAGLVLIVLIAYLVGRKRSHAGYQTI
inactive: [1] 0.034 | [2] -0.031 | [3] -0.003 | [4] -0.11 | [5] 0.008 | [6] 0.01 | [7] 0.003 | [8] 0.022 | [9] -0.04 | [10] -0.032

MAP4 (UniProt E7EVA0)
inactive: [1] 0.001 | [2] -0.009 | [3] -0.038 | [4] -0.185 | [5] 0.036 | [6] -0.058 | [7] 0.008 | [8] 0.131 | [9] 0.005 | [10] -0.027

LSS (UniProt P48449)
inactive: [1] -0.009 | [2] -0.018 | [3] 0.14 | [4] 0.072 | [5] 0.026 | [6] 0.013 | [7] -0.131 | [8] -0.003 | [9] -0.04 | [10] -0.065

MIPEP (UniProt Q99797)
inactive: [1] 0.041 | [2] 0.054 | [3] 0.027 | [4] 0.07 | [5] -0.02 | [6] -0.001 | [7] -0.003 | [8] -0.067 | [9] 0.044 | [10] 0.003

LARS2 (UniProt Q15031)
inactive: [1] 0.009 | [2] 0.034 | [3] 0.026 | [4] 0.156 | [5] -0.027 | [6] 0.02 | [7] 0.063 | [8] -0.036 | [9] 0.046 | [10] 0.028

MAPKAPK2 (UniProt P49137)
Sequence of UniProt P49137 (P49137 whole entry, looked up): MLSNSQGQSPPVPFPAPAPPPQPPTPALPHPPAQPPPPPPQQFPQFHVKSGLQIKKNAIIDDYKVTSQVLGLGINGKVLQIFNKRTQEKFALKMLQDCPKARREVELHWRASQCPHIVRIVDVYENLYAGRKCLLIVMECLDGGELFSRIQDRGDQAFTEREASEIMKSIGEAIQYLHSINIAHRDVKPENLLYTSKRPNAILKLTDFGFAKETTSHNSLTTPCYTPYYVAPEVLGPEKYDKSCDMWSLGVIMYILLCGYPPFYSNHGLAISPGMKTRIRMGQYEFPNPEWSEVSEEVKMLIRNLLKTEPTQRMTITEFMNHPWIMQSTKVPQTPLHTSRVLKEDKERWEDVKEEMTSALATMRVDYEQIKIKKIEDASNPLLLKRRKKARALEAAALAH
active: [2] 0.385
inactive: [1] 0.05 | [3] -0.011 | [4] 0.016 | [5] -0.046 | [6] 0.003 | [7] 0.002 | [8] -0.056 | [9] 0.026 | [10] 0

MOSPD2 (UniProt Q8NHP6)
Sequence of UniProt Q8NHP6 (Q8NHP6 whole entry, looked up): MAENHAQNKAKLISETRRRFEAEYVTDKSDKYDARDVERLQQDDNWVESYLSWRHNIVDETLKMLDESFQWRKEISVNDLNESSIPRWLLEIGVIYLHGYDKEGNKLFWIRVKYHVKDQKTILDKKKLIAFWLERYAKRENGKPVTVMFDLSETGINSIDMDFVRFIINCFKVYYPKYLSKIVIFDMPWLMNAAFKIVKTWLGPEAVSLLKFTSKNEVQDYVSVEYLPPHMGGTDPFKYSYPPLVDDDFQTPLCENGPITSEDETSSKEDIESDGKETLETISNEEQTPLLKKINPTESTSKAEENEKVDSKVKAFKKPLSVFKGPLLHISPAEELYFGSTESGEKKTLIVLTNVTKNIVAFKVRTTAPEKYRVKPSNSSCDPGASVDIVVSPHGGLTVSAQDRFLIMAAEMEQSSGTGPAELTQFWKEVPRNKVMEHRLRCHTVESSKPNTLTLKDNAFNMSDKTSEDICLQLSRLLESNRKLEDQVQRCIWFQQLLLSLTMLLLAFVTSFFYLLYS
inactive: [1] -0.023 | [2] 0.019 | [3] 0.023 | [4] 0.067 | [5] 0.028 | [6] -0.049 | [7] 0.009 | [8] -0.037 | [9] -0.012 | [10] 0.017

LTN1 isoform 3 (UniProt O94822)
inactive: [1] -0.036 | [2] 0.018 | [3] 0.016 | [4] -0.066 | [5] 0.079 | [6] 0.001 | [7] -0.009 | [8] -0.018 | [9] 0.075 | [10] 0.019

MIF (UniProt P14174)
Sequence of UniProt P14174 (P14174 whole entry, looked up): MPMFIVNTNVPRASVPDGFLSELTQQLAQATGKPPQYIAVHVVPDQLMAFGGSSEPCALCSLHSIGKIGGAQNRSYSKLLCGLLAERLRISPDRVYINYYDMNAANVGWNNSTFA
inactive: [1] 0.101 | [2] -0.057 | [3] -0.002 | [4] 0.01 | [5] 0.003 | [6] -0.095 | [7] 0.009 | [8] -0.004 | [9] -0.019 | [10] 0.049

KIF4A (UniProt O95239)
inactive: [1] 0.011 | [2] 0.007 | [3] -0.014 | [4] 0.003 | [5] -0.002 | [6] -0.013 | [7] -0.027 | [8] 0.004 | [9] 0.056 | [10] 0.048

MPI (UniProt P34949)
inactive: [1] 0.029 | [2] 0.031 | [3] -0.06 | [4] 0.009 | [5] -0.039 | [6] -0.004 | [7] -0.051 | [8] 0.055 | [9] -0.012 | [10] -0.013

METTL2A (UniProt Q96IZ6)
inactive: [1] -0.006 | [2] 0.044 | [3] 0.048 | [4] 0.068 | [5] 0.018 | [6] 0.021 | [7] 0.038 | [8] -0.029 | [9] -0.025 | [10] 0.002

LLGL1 (UniProt Q15334)
inactive: [1] 0.007 | [2] 0.091 | [3] 0.071 | [4] 0.015 | [5] -0.141 | [6] 0.033 | [7] -0.058 | [8] 0.019 | [9] 0.174 | [10] -0.011

KRIT1 (UniProt O00522)
inactive: [1] 0.089 | [2] -0.047 | [3] 0.001 | [4] -0.02 | [5] 0.045 | [6] -0.041 | [7] -0.075 | [8] 0.045 | [9] -0.011 | [10] -0.095

MGST3 (UniProt O14880)
Sequence of UniProt O14880 (O14880 whole entry, looked up): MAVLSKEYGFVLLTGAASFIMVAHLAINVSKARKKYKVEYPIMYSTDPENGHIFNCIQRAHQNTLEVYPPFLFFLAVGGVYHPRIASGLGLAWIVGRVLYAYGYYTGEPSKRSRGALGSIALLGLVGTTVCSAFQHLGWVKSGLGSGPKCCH
inactive: [1] 0.06 | [2] -0.004 | [3] 0.041 | [4] -0.046 | [5] -0.009 | [6] -0.004 | [7] -0.03 | [8] 0.042 | [9] 0.006 | [10] -0.025

MAN2B2 (UniProt Q9Y2E5)
inactive: [1] -0.019 | [2] -0.026 | [3] 0.008 | [4] 0.083 | [5] -0.051 | [6] 0.056 | [7] -0.013 | [8] -0.013 | [9] -0.024 | [10] 0.012

MIF4GD isoform 3 (UniProt A9UHW6)
inactive: [1] 0.108 | [2] -0.032 | [3] -0.04 | [4] -0.014 | [5] 0.016 | [6] -0.002 | [7] -0.049 | [8] 0 | [9] -0.04 | [10] -0.004

MAP2K5 (UniProt Q13163)
Sequence of UniProt Q13163 (Q13163 whole entry, looked up): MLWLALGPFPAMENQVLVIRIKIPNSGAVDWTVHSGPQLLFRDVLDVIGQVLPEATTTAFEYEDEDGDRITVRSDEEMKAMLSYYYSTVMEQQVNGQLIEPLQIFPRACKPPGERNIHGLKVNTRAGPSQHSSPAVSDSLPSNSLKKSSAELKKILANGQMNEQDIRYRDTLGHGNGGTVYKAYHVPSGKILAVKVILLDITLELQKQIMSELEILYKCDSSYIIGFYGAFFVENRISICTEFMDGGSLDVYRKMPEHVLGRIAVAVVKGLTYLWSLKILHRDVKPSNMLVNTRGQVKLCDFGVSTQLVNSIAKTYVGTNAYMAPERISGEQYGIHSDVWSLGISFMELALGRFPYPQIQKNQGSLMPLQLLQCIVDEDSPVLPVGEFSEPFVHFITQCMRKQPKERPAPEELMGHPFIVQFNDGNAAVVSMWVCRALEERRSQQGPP
inactive: [1] 0.007 | [2] -0.013 | [3] 0.103 | [4] -0.075 | [5] -0.078 | [6] -0.037 | [7] -0.208 | [8] 0.235 | [9] 0.052 | [10] -0.211
